hgDAF-12 ag: hgDAF-12 agonism, primary luciferase screen; HEK293 GAL4-hgDAF12 UAS-luciferase reporter, agonist luminescence; normalized to butyrate control; AID 687014; hit rate 1.8% among 370,000; activation, % at 6.8 µM;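 active means activation above a cutoff set at the mean of all screened compounds plus 3 SD, cut at about 10% in these data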
DAX1 inh-1: DAX1 (NR0B1) inhibition, primary screen; AID 652010; inhibition, % at 6.8 µM; HEK293T StAR-luciferase reporter, SF-1/DAX-1 repression relief; hit rate 1.1% among 370,000;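 active means inhibition above the mean over all tested compounds plus 3 SD, cut at about 3.6% in these data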;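 further: higher inhibition means more luminescence from relief of DAX-1 repression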
ssDAF-12 act: activators of S. stercoralis DAF-12 nuclear receptor; hit rate 1% among 370,000; activation, % at 6.8 µM; HEK293 ssDAF-12/GRIP1 lit1-tk-luc reporter, luminescence; % of 3 µM dafachronic acid response;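 active means activation above the mean over all tested compounds plus 3 SD, cut at about 0.9% in these data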
DAX1 inh-2: inhibitors of human orphan nuclear receptor DAX1 (NR0B1) | HEK293 Gal4-DAX1 luciferase reporter, luminescence | P51843 | inhibition, % at 6.75 µM | AID 504766 | hit rate 0.99% among 340,000;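 active means inhibition above the mean over all tested compounds plus 3 SD, cut at about 4.2% in these data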;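 further: inhibition shows as a rise in luminescence from relieved DAX1 repression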
Target sequence (P51843 207-470 limits assumed): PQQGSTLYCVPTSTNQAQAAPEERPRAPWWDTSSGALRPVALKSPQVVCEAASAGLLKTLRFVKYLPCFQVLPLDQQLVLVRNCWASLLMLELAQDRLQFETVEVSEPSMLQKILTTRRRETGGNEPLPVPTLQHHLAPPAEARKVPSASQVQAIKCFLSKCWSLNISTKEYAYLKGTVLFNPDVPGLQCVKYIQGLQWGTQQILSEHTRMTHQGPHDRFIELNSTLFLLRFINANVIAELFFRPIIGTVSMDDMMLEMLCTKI
FXN GAA850 act: frataxin GAA850 promoter activation; AID 540364; hit rate 0.56% among 360,000; activation, % at 6 µM; HEK293 lucGAA850 FXN promoter luciferase reporter, 24 h; percent of 10 µM SAHA response;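 active means activation above the average of all compounds screened plus 3 SD, cutoff fixed separately per campaign, cut at about 7.5% in these data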
hcDAF12 agonist: H. contortus DAF-12 activation, primary screen; HEK293 hcDAF-12 lit1-tk-luc reporter, luminescence; 0% DMSO, 100% Δ7-dafachronic acid; activation, % at 6.8 µM; hit rate 1.4% among 370,000; AID 652067;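 active means activation above the mean of all tested compounds plus 3 SD, cut at about 5.5% in these data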
GAA30 counter: counter-screen for GAA850 frataxin promoter activators: GAA30 promoter activation. shares compounds with FXN GAA850 act. HEK293 lucGAA30 FXN promoter luciferase, 24 h; DMSO = 0%, 5 µM ipriflavone = 100%. activation, % at 6 µM. hit rate 66% among 1,900. AID 588350;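 active means mean activation above the mean of solvent-only control wells plus 3 SD, cut at about 22% in these data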;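 further: counterscreen of GAA850 promoter hits where activity marks nonselective or luminescence artifacts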
GAA850 confirm: GAA850 FXN promoter activation confirmation; shares compounds with FXN GAA850 act; activation, % at 6 µM; HEK293 lucGAA850 FXN promoter luciferase reporter, 24 h; 100% = activation by SAHA; AID 588351; hit rate 86% among 1,900;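 active means mean activation above a set limit taken from the primary screen, cut at about 8% in these data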
DAX1 inh confirm: NR0B1 (human) inhibition, confirmation; shares compounds with DAX1 inh-1; HEK293T StAR-promoter luciferase reporter, SF-1/DAX-1 repression; inhibition, % at 6.8 µM; hit rate 87% among 2,400;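 active means inhibition above the average of every tested compound plus 3 SD, cut at about 3.8% in these data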;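 further: active compounds raise luminescence by relieving repression of the StAR reporter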
SF1 mutant ctr: nonselective inhibitor or artifact in SF-1 mutant DAX1 counter-screen; AID 652136; shares compounds with DAX1 inh-1; hit rate 78% among 2,400; HEK293 StAR-luciferase, SF-1 AF2 mutant, luminescence; inhibition, % at 6.8 µM;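 active means inhibition above the mean of all tested compounds plus 3 SD, cut at about 3% in these data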
LXRb hcDAF ctr: activates human LXR-beta, counter-screen for hcDAF-12 agonists | shares compounds with hcDAF12 agonist | HEK293 Gal4-LXR tk-luc reporter, luminescence, 24 h; normalized: DMSO 0%, positive control 100% | activation, % at 6.8 µM | 3,400 tested, under 10 active | AID 743027;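 active means mean percent activation of the reporter above a cutoff set as the average over tested compounds plus their standard deviation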
hcDAF12 ag: confirmation of H. contortus DAF-12 agonists | activation, % at 6.8 µM | hit rate 61% among 3,400 | HEK293 hcDAF-12 lit1-tk-luc reporter, luminescence; % of Δ7-dafachronic acid response | AID 743032 | shares compounds with hcDAF12 agonist;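 active means mean activation across triplicate tests above the threshold derived from the earlier primary screen, cut at about 5.5% in these data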
hgDAF12 ag: confirmation of H. glycines DAF-12 agonists | activation, % at 6.8 µM | hit rate 80% among 3,300 | AID 743050 | shares compounds with hgDAF-12 ag | HEK293 GAL4-hgDAF12 luciferase reporter, agonist mode; percent of butyrate response;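 active means mean activation over triplicate wells above the hit cutoff derived from the earlier primary screen, cut at about 11% in these data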
LXR ag 2: LXR-beta agonism as DAF-12 counter-screen; shares compounds with hgDAF-12 ag; HEK293 Gal4-LXR luciferase reporter, 24 h; activation, % at 6.8 µM; 3,300 tested, under 10 active;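 active means mean activation of the triplicate above a set limit carried over from the primary screen, none filed active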
Numbers stand for hits; - = inactive; . = no result given. An excerpt weighted towards active compounds, which were near 4.5% of everything screened.

SMILES | hgDAF-12 ag | DAX1 inh-1 | ssDAF-12 act | DAX1 inh-2 | FXN GAA850 act | hcDAF12 agonist | GAA30 counter | GAA850 confirm | LXRb hcDAF ctr | hcDAF12 ag | hgDAF12 ag | LXR ag 2 | others
CCCc1nc2ccc(C(=O)OC)cn2c1Cc1ccc(C)cc1 | - | - | - | . | . | - | . | . | . | . | . | .
c1ccc(COc2ccc(OCCCCN3CCCC3)cc2)cc1 | 14 | - | - | - | 7.6 | - | 83 | 33 | . | . | 14 | -
O=C(NCc1ccco1)c1cc(-c2ccccc2)on1 | 23.3 | - | - | - | 9.1 | - | 104.5 | 37.4 | . | . | 22.4 | -
CC1CCc2c(C(=O)Nc3nccs3)csc2C1 (configuration not stated) | - | - | - | - | - | - | . | . | . | . | . | .
Cn1c2nc3ccccc3c-2nc2ccccc21 | 15.7 | - | - | - | 11.0 | 8.3 | 114.8 | 34.7 | - | 6.7 | 15.1 | -
COc1ccc(-c2cc(-c3cc(C)ccc3O)[nH]n2)cc1 | - | - | 1.2 | - | 13 | 7.6 | 53 | 46 | - | - | . | .
N/C(=N\N=C\c1cccc(O)c1)c1nonc1N | 20.4 | 7.2 | 3.2 | - | 7.9 | 13.5 | 128.3 | 20.6 | - | 9.0 | 16.9 | - | DAX1 inh confirm=14.9;SF1 mutant ctr=10.6
O=C(Nc1ccccc1O)c1ccc(NC(=O)C2CC2)cc1 | 62 | 42 | - | 9.5 | 11 | 9.8 | 128 | 64 | - | 7.9 | 69 | - | DAX1 inh confirm=46;SF1 mutant ctr=22
O=C(Nc1ccc(NC(=O)c2cccs2)cc1)c1cccs1 | - | - | - | - | - | - | . | . | . | . | . | .
COc1ccc(-c2nn3c(-c4n[nH]c5c4CCC5)nnc3s2)cc1 | - | - | - | . | . | - | . | . | . | . | . | .
O=C(NCc1ccco1)c1cc(-c2cccs2)on1 | 23.3 | - | - | - | 25.9 | - | 150.2 | 55.6 | . | . | 21.8 | -
O=C(Nc1ccccc1O)c1ccc(NS(=O)(=O)c2cccc3cccnc23)cc1 | 83.5 | 53.9 | 2.3 | 18.2 | 19.9 | 19.4 | 56.3 | 73.3 | - | 13.2 | 89.4 | - | DAX1 inh confirm=90.8;SF1 mutant ctr=38.4
O=C(NCC1CCCO1)c1cc(-c2ccc(F)cc2)no1 (configuration not stated) | 18.4 | - | - | - | 11.2 | - | 84.8 | 31.3 | . | . | 19.1 | -
O=C(O)C1CCCCC1C(=O)NCc1cn2ccccc2n1 (configuration not stated) | - | - | - | - | - | - | . | . | . | . | . | .
O=C(NN=Cc1ccc2c(c1)OCO2)NN=Cc1ccc2c(c1)OCO2 | - | - | - | - | - | - | . | . | . | . | . | .
CC(C)CCN(C)C1CCN(C(=O)NCc2ccccc2)CC1 | - | - | - | . | . | - | . | . | . | . | . | .
O=C(NCC1CCCO1)c1cc(-c2ccccc2)on1 (configuration not stated) | 42.0 | - | - | 4.3 | 23.8 | 6.5 | 157.4 | 90.5 | . | . | 48.4 | -

Screening results deposited in PubChem BioAssay by The Scripps Research Institute Molecular Screening Center.
